Experimental data: PubChem BioAssay (NCATS)
Results filed as inconclusive are left out. Calls of active or inactive are those of the source. Calls come from the whole dose curve; as a rule, active = well fitted curve in the direction sought with a large enough effect; inconclusive = small, poorly fitted or top-dose-only effect, or another doubt; inactive = no such curve, though single readings can be large; an effect the other way counts as inactive or inconclusive.

Tests used:
[1] = Primary qHTS for inhibitors of nuclear receptor binding SET domain protein 2 (NSD2) in an RCH-ACV wild type WT cells (2C) (AID 1645877); note: nearly all actives have a fitted effect of over 70% in size; note: potency is the fitted concentration of half-maximal effect; for activity change, negative = cell killing: % is set by controls: 0 for no effect and ±100 for the full control effect
[2] = biological target: Glutathione peroxidase 1 (Homo sapiens) (UniProt P07203); assay: Primary qHTS Assay for Inhibitors of Recombinant Selenoprotein Glutathione Peroxidase 1 (GPX1) (AID 1845191); note: nearly all actives have a fitted effect of over 65% in size; for activity, negative = inhibition: % is set by controls: 0 for no effect and ±100 for the full control effect
Method in brief: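 Recombinant GPX1 (10 nM final) was preincubated with compound for 30 min at room temperature, then reacted with 1 mM GSH, 0.5 mM CHP, 0.5 mM NADPH and 100 nM glutathione reductase; NADPH fluorescence (340/450 nm) was read at 0 and 15 min.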

[3] = biological target: Phospholipid hydroperoxide glutathione peroxidase GPX4 (Homo sapiens) (UniProt P36969); assay: Primary qHTS Assay for Inhibitors of Recombinant Selenoprotein Glutathione Peroxidase 4 (GPX4) (AID 1845192); note: nearly all actives have a fitted effect of over 65% in size; for activity change, negative = inhibition: series mostly up to about 50 µM; % is set by controls: 0 for no effect and ±100 for the full control effect
Method in brief: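 GR-coupled readout: 100 nM GR, 1 mM GSH, 0.5 mM NADPH; NADPH fluorescence (ex 340/em 450 nm) read at t=0 and after 15 min RT. GPX4 200 nM, preincubated 30 min with compound; substrate 0.5 mM CHP.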

[4] = biological target: Luciferin 4-monooxygenase (Photinus pyralis) (UniProt P08659); assay: Primary firefly luciferase (FLuc) qHTS assay for identification of artifact compounds. (AID 1845220); note: nearly all actives have a fitted effect of over 60% in size;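 for activity change, negative = inhibition: series mostly up to about 54 µM; plate controls were DMSO vehicle for no effect and no enzyme for full effect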
Method in brief: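 Reaction readout was CCD-imaged luminescence, taken 5 min after adding 10 nM purified firefly enzyme to compound-treated wells holding 10 uM luciferin and ATP in pH 7.6 buffer.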

[5] = Primary fluorescence-based thiol-reactive (MSTI) qHTS assay for identification of artifact compounds. (AID 1845221); note: nearly all actives have a fitted effect of over 65% in size; note: potency is the fitted concentration of half-maximal effect;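 for activity change, negative = thiol reactive: series mostly up to about 54 µM; thiol-reactive compounds lower the probe fluorescence signal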
Method in brief: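 In PBS pH 7.4 with 2% DMSO, each compound met 4 uM MSTI for one hour at ambient temperature, shielded from light, before fluorescence detection.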

[6] = system: Nanoluciferase (engineered Oplophorus gracilirostris luciferase); assay: Primary Nanoluciferase (NLuc) qHTS assay for identification of artifact compounds. (AID 1845222);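 note: NLuc secreted into diluted conditioned medium of S16 cells; series mostly up to about 54 µM; 0% = DMSO and -100% = no enzyme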
Method in brief: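 Concentration-response data were obtained by luminescence after 5 min with Nano-Glo substrate at 1:100. The enzyme was diluted S16 NLuc-expressing cell medium, preincubated with compound for 15 min at RT. Curves were fitted with a 4-parameter Hill model.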

[7] = Primary redox qHTS assay for identification of artifact compounds. (AID 1845223);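 note: 0% = DMSO and 100% = reference compound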
Method in brief: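 Amplex Red (25 uM) and HRP (250 mU/mL) in HBSS, with compounds for 15 min, then 250 uM DTT for 30 min, room temperature, dark. Fluorescence 525/598 nm read; normalized to DMSO and 10 uM DA3003; Hill fit.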

Chain of Phospholipid hydroperoxide glutathione peroxidase GPX4 (Homo sapiens) (P36969 whole entry, looked up): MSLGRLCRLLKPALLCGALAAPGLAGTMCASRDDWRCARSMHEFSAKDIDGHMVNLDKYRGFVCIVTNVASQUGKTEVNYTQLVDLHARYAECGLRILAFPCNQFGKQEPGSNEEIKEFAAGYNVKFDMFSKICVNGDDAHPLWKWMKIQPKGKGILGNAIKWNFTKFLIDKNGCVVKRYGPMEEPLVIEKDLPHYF
Chain of Glutathione peroxidase 1 (Homo sapiens) (P07203 whole entry, looked up): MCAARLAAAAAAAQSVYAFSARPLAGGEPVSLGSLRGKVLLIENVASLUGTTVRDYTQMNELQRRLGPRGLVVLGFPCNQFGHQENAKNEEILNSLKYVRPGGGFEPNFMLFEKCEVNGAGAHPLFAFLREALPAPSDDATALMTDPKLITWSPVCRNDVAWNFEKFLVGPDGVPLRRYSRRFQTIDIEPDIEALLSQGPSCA

C[C@@H]1O[C@@H](O[C@H]2[C@H](O[C@H]3CC[C@@]4(C)C(CC[C@]5(C)C4CC=C4[C@@H]6CC(C)(C)CC[C@]6(C(=O)O[C@@H]6OC[C@H](O)[C@H](O)[C@H]6O[C@@H]6O[C@@H](C)[C@H](O[C@@H]7O[C@H](CO)[C@@H](O)[C@H](O)[C@H]7O)[C@H](O)[C@H]6O)[C@H](O)C[C@]45C)C3(C)C)O[C@H](CO)[C@@H](O[C@@H]3OC[C@@H](O)[C@H](O)[C@H]3O)[C@@H]2O)[C@H](O)[C@H](O)[C@H]1O (stereo partly specified)
inactive: activity change, negative = cell killing [1] -15.2% [at 9.23 µM] | activity, negative = inhibition [2] -13.9% [at 9.52 µM] | outcome [3] inactive [at 9.73 µM] | activity change, negative = inhibition [4] -1.49% [at 11.6 µM] | activity change, negative = thiol reactive [5] 113% [at 11.5 µM] | activity, negative = inhibition [6] 3.16% [at 11.6 µM]

C[C@@H](O)[C@H](NC(=O)c1ccc(C#Cc2ccc(CN3CCOCC3)cc2)cc1)C(=O)NO
inactive: Potency [1] | Potency [2] | Potency [3] | Potency [4] | Potency [5] | Potency [6]

CC(C)(C#N)c1ccc(N2C(=O)OCc3cnc4ccc(-c5cnc6ccccc6c5)cc4c32)cc1
active: Potency [1] 0.817 µM
inactive: Potency [2] | Potency [3] | Potency [4] | Potency [5] | Potency [6] | Potency [7]

CC[C@H](C)[C@H](NC(=O)[C@H]([C@@H](C)CC)N(C)C(C)=O)C(=O)N[C@H](C(=O)N[C@@H](CC(C)C)C(=O)[C@@]1(C)CO1)[C@@H](C)O
active: Potency [1] 0.0073 µM
inactive: Potency [2] | Potency [3] | Potency [4] | Potency [5] | Potency [6]

CCC(O)C(C)C1CCC(C(C)C(=O)O)O1 (stereo unspecified)
inactive: Potency [1] | Potency [2] | Potency [3] | Potency [4] | Potency [6]
active: Potency [5] 10.6 µM

COc1ncc2cc(C(=O)Nc3cc(C(=O)NCc4cccc(Cl)c4)ccc3Cl)c(=O)[nH]c2n1
active: Potency [1] 5.8 µM
inactive: Potency [2] | Potency [3] | Potency [4] | Potency [5] | Potency [6] | Potency [7]

CO[C@H]1/C=C/C=C/C=C/C[C@H](OC(=O)[C@@H](C)NC(=O)C2CCCCC2)[C@H](C)[C@@H](O)/C(C)=C/CCc2cc(O)cc(c2)NC(=O)C1
active: Potency [1] 0.242 µM | Potency [5] 5.61 µM
inactive: Potency [2] | Potency [3] | Potency [4] | Potency [6]

CC(=O)c1ccc(O[C@@H]2O[C@H](CO)[C@@H](O)[C@H](O)[C@H]2O)cc1
inactive: Potency [1] | Potency [2] | Potency [3] | Potency [4] | Potency [5] | Potency [6] | Potency [7]

C[C@@H]1CC[C@]2(C(=O)O[C@@H]3O[C@H](CO)[C@@H](O)[C@H](O)[C@H]3O)CC[C@]3(C)C(=CCC4[C@@]5(C)C[C@@H](O)[C@H](O)[C@@](C)(C(=O)O[C@H]6[C@H](O)C[C@@]7(C)C(CC[C@]8(C)C7CC=C7[C@H]9[C@](C(=O)O[C@@H]%10O[C@H](CO)[C@@H](O)[C@H](O)[C@H]%10O)(CC[C@@H](C)[C@@]9(C)O)CC[C@]78C)[C@@]6(CO)C(=O)O)C5CC[C@]43C)[C@@H]2[C@]1(C)O (stereo partly specified)
inactive: activity change, negative = cell killing [1] 0.118% [at 9.23 µM] | outcome [2] inactive [at 9.52 µM] | activity change, negative = inhibition [3] -0.473% [at 9.73 µM] | activity change, negative = inhibition [4] 0.17% [at 11.6 µM] | activity change, negative = thiol reactive [5] -3.19% [at 11.5 µM] | activity, negative = inhibition [6] -2.05% [at 11.6 µM]

COc1cc(C(=O)NC2CCN(C)CC2)c(F)cc1Nc1ncc2c(n1)N(C1CCCC1)CC(F)(F)C(=O)N2C
active: Potency [1] 0.0833 µM
inactive: Potency [2] | Potency [3] | Potency [4] | Potency [5] | Potency [6]

O=C(O)CCCCCC[C@H]1C(=O)NC(=O)N1CC[C@@H](O)C1CCCCC1
inactive: Potency [1] | Potency [2] | Potency [3] | Potency [4] | Potency [5] | Potency [6] | Potency [7]

CC(=O)O[C@H]1[C@@H](O)[C@H](O[C@H]2[C@@H]3C=CO[C@@H](O[C@H]4O[C@@H](CO)[C@H](O)[C@@H](O)[C@@H]4O)[C@@H]3[C@@]3(CO)O[C@@H]23)O[C@@H](C)[C@@H]1OC(=O)/C=C/c1ccccc1
inactive: Potency [1] | Potency [2] | Potency [3] | Potency [4] | Potency [6]
active: Potency [5] 7.93 µM

COc1cccc(C(=O)N2CCN(C(=O)COc3cccc(C)c3)CC2)c1OC
inactive: Potency [1] | Potency [2] | Potency [3] | Potency [4] | Potency [5] | Potency [6]

Cn1cc(S(=O)(=O)c2ccc(Cl)cc2)c2cccc(N3CCNCC3)c21
inactive: Potency [2] | Potency [3] | Potency [4] | Potency [5] | Potency [6]
active: Potency [1] 11.5 µM

COc1c(C)c(OCC(O)C(C)(C)O)cc2c1COC2=O (stereo unspecified)
inactive: Potency [1] | Potency [2] | Potency [3] | Potency [4] | Potency [5] | Potency [6] | Potency [7]

C/C(=C\C=C\C(C)C1CCC2(C)C3CCC4C(C)(C)C(=O)CCC45CC35CCC12C)C(=O)O (stereo unspecified)
inactive: Potency [1] | Potency [2] | Potency [3] | Potency [4] | Potency [5] | Potency [6] | Potency [7]

CC1CCC2(C=O)C(CO)=CCCC2C1(C)CC(=O)O (stereo unspecified)
active: Potency [5] 3.36 µM
inactive: Potency [1] | Potency [2] | Potency [3] | Potency [4] | Potency [6]

COc1ccc2nc(S(=O)(=O)Cc3ncc(C)c(OC)c3C)[nH]c2c1
inactive: Potency [1] | Potency [2] | Potency [3] | Potency [4] | Potency [5] | Potency [6]

CC1(C)CC[C@]2(C(=O)O)CC[C@]3(C)C(=CCC4[C@@]5(C)CC[C@H](O[C@@H]6O[C@H](C(=O)O)[C@@H](O[C@@H]7OC[C@@H](O)[C@H](O)[C@H]7O)[C@H](O)[C@H]6O)C(C)(C)C5CC[C@]43C)C2C1O (stereo partly specified)
inactive: Potency [1] | Potency [2] | Potency [3] | Potency [4] | Potency [5] | Potency [6] | Potency [7]
